PubChem BioAssay (NCATS)
Records with an inconclusive call do not appear. Active and inactive are the calls of the source. Calls come from the whole dose curve.

Molecular target: Estrogen receptor (Homo sapiens) (UniProt P03372)
Assay: qHTS assay for small molecule agonists of estrogen receptor alpha signaling (AID 588514); note: nearly all actives have a fitted effect of over 70% in size;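 for activation: 0% = vehicle only and 100% = reference agonist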
Conditions: ER-alpha-UAS-bla HEK293, beta-lactamase ratio, 18 h; series mostly up to 76.8 µM; activation: at the top concentration
From the text: NIH Chemical Genomics Center [NCGC]
U.S. Environmental Protection Agency [EPA]
National Institutes of Environmental Health Sciences [NIEHS]
National Toxicology Program [NTP]
Estrogen receptor alpha (ER-alpha) is an important member of nuclear hormone receptors. ER-alpha plays important role in breast cancer as well as in other women's health issues. The majority of breast cancers is estrogen receptor (ER) positive and depends on estrogen for growth. There is also growing concern for some of environmental chemicals which may contribute the increasing the incidence of breast cancer. Therefore, it is important to understand the effect of environmental chemicals in ER-alpha signaling pathway.
NCGC Assay Protocol Summary
Using a beta-lactamase reporter-gene under control of the ER response element, a cell-based assay [ER-alpha-UAS-bla GripTiteTM cell-Based Assay from Invitrogen] was used to measure ER-alpha signaling pathway in agonist mode. ER-alpha-UAS-bla-GripTite HEK 293 cells were used with assay medium containing 2% charcoal/dextran treated FBS, 0.1 mM NEAA and 1 mM sodium pyruvate. Cells were cultured in this assay medium overnight in the flasks before the assay. The assay was performed in clear bottom black Greiner 1536-well plates. 17-beta-estradiol was used as a positive control in the screen. Library compounds were measured for their ability to either stimulate the reporter gene activity. Compounds were screened in a titration series in 1536-well format. […] Data was normalized relative to 17-beta-estradiol control (20 nM, 100%), and DMSO only wells (basal, 0%). Concentration-response titration points for each compound were fitted to the Hill equation yielding concentrations of half-maximal stimulation (EC50) and maximal response (efficacy) values.
qHTS protocol for ER-alpha beta-lactamase assay in agonist mode
[Step] [Parameter] [Value] [Description]
1. Reagent; 6 uL; 5000 cells/well
2. Incubation; 37 C for 4 hrs
4. Controls (17-beta-estradiol); 23 nL
- Dose response, start 1uM, 1:3 dilutions with duplicates
- Two columns with 20 and 0.5 nM (final) concentration.
5. Incubation; 37 C for 18 hrs
6. Detection reagent; 1 uL of CCF4-dye
7. Incubation; RT for 2 hrs
8. Detection; Fluorescence; Envision plate reader or Acumen plate reader

Chain of Estrogen receptor (Homo sapiens) (P03372 whole entry, looked up): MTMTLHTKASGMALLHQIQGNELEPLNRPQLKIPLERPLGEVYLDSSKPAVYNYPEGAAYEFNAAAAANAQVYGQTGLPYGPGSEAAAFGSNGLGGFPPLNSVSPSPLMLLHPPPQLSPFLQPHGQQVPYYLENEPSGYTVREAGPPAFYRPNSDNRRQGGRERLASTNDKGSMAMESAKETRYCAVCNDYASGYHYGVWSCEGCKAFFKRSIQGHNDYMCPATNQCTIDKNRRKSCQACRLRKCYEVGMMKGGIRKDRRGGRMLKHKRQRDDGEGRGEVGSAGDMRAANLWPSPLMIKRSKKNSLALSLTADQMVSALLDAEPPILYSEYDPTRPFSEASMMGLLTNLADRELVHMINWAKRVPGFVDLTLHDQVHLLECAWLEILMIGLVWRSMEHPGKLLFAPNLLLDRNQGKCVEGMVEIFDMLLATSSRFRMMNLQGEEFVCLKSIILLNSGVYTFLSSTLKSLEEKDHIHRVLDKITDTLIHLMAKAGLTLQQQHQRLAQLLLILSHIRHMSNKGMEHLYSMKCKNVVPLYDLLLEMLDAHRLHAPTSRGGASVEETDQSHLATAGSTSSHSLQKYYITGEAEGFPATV

With `COc1cnc(OC)n2nc(NS(=O)(=O)c3c(OCC(F)F)cccc3C(F)(F)F)nc12` as the molecule, how does the “activation” value read?
The value was -7.69% (inactive).

How did the “activation” value turn out when `Oc1ccc(C2(c3ccc(O)cc3)c3ccccc3-c3ccccc32)cc1` was run?
Its value is -9.78% (inactive).

With `Nc1c(Cl)c(F)nc(OCC(=O)O)c1Cl` as the molecule, how does the “activation” value read?
The value was -2.46% (inactive).

Which “activation” value does the source give for `CC(C)=CC1C(C(=O)OCc2coc(Cc3ccccc3)c2)C1(C)C` (stereo not given) here?
The value was -0.934% (inactive).

With `CCOC(=O)Nc1cccc(OC(=O)Nc2ccccc2)c1` as the molecule, how does the “activation” value read?
The value was -7.61% (inactive).

Which “activation” value does the source give for `C=CC(=O)OCC(CO)(COC(=O)C=C)COC(=O)C=C` here?
Its value is -8.88% (inactive).

For `O=C(NC(=O)c1c(F)cccc1F)Nc1cc(Cl)c(OC(F)(F)C(F)F)c(Cl)c1`, which “activation” value is on record?
Its value is 9.01% (inactive).

How did the “activation” value turn out when `Cc1c(COC(=O)C2C(/C=C(\Cl)C(F)(F)F)C2(C)C)cccc1-c1ccccc1` (stereo not given) was run?
Its value is -2.37% (inactive).

Which “activation” value does the source give for `COP(=O)(OC)SCn1c(=O)oc2cc(Cl)cnc21` here?
Its value is 0.26% (inactive).

For `CCOP(=O)(OCC)SCSCC`, which “activation” value is on record?
The value was -1.43% (inactive).

How did the “activation” value turn out when `Nc1ccc([N+](=O)[O-])cc1Cl` was run?
The value was -0.279% (inactive).

For `CCNC(=O)NC(=O)/C(C#N)=N/OC`, which “activation” value is on record?
The value was 3.03% (inactive).

With `C=CC(=O)NCO` as the molecule, how does the Potency read?
The Potency was “inactive”.

How did the “activation” value turn out when `CCSCCSP(=O)(OC)OC` was run?
Its value is 8.81% (inactive).

`O=[As](O)(O)O` was tested. Which “activation” value did it give?
Its value is 8.61% (inactive).

Which “activation” value does the source give for `CCCCOCN(C(=O)CCl)c1c(CC)cccc1CC` here?
The value was -7.69% (inactive).

With `CCc1cc(C)cc(CC)c1-c1c(OC(=O)C(C)(C)C)n2n(c1=O)CCOCC2` as the molecule, how does the “activation” value read?
The value was -3.94% (inactive).

`c1cc[n+]2c(c1)-c1cccc[n+]1CC2` was tested. Which “activation” value did it give?
The value was -7.18% (inactive).

For `CCCCOC(=O)[C@@H](C)Oc1ccc(Oc2ccc(C#N)cc2F)cc1`, which “activation” value is on record?
Its value is -15.7% (inactive).

With `O=Nc1ccc(Nc2ccccc2)cc1` as the molecule, how does the Potency read?
The Potency was 5.01 µM (active).

How did the Potency turn out when `O=S(=O)(c1ccc(O)cc1)c1ccc(O)cc1` was run?
The Potency was 14.1 µM (active).

How did the “activation” value turn out when `ClC1=C(Cl)C2(Cl)C3C4OC4C(Cl)C3C1(Cl)C2(Cl)Cl` (stereo not given) was run?
The value was 3.86% (inactive).

`CCOP(=S)(OCC)Oc1ccc(S(C)=O)cc1` (stereo not given) was tested. Which “activation” value did it give?
Its value is 1.11% (inactive).

How did the “activation” value turn out when `COc1nc(C)nc(NC(=O)NS(=O)(=O)c2ccccc2CCC(F)(F)F)n1` was run?
Its value is 2.83% (inactive).

Which “activation” value does the source give for `CNC(=O)Oc1ccc(N(C)C)c(C)c1` here?
Its value is 3.73% (inactive).

How did the “activation” value turn out when `CS/C(C)=N/OC(=O)N(C)SN(C)C(=O)O/N=C(\C)SC` was run?
The value was -0.403% (inactive).

`CSC(=O)c1c(C(F)F)nc(C(F)(F)F)c(C(=O)SC)c1CC(C)C` was tested. Which “activation” value did it give?
Its value is -2.12% (inactive).

For `CCN(CC)C(=O)C(C)Oc1cccc2ccccc12` (stereo not given), which “activation” value is on record?
Its value is -2.73% (inactive).

With `CC1(C)CCC(Cc2ccc(Cl)cc2)C1(O)Cn1cncn1` (stereo not given) as the molecule, how does the “activation” value read?
The value was 4.54% (inactive).

Which “activation” value does the source give for `CN(C)P(=O)(N(C)C)N(C)C` here?
The value was 0.94% (inactive).

How did the “activation” value turn out when `CCCCC(O)(Cn1cncn1)c1ccc(Cl)cc1Cl` (stereo not given) was run?
Its value is 1.44% (inactive).

How did the “activation” value turn out when `O=[N+]([O-])c1ccc(Cl)c([N+](=O)[O-])c1` was run?
The value was -10.6% (inactive).

Which “activation” value does the source give for `C/C=C(\C)C(=O)O[C@H]1C[C@@H](OC(C)=O)[C@@]2(C(=O)OC)CO[C@H]3[C@@H](O)[C@@](C)([C@]45O[C@@]4(C)[C@H]4C[C@@H]5O[C@@H]5OC=C[C@@]54O)[C@H]4[C@]1(CO[C@]4(O)C(=O)OC)[C@@H]32` here?
Its value is -5.73% (inactive).

Which “activation” value does the source give for `Clc1ccc(C2(Cn3cncn3)CC(Br)CO2)c(Cl)c1` (stereo not given) here?
The value was 15.8% (inactive).

For `CNC(=O)Oc1cc(C)cc(C(C)C)c1`, which “activation” value is on record?
The value was -3.7% (inactive).

`COc1ccc(C(O)(c2cncnc2)C2CC2)cc1` (stereo not given) was tested. Which “activation” value did it give?
Its value is -1.76% (inactive).

For `CC(C)N(C(=O)COc1nnc(C(F)(F)F)s1)c1ccc(F)cc1`, which “activation” value is on record?
Its value is -6.57% (inactive).

`Cc1ccccc1C(=O)Nc1cccc(OC(C)C)c1` was tested. Which “activation” value did it give?
Its value is -5.88% (inactive).

`COc1cc(OC)nc(NC(=O)NS(=O)(=O)c2ncccc2C(F)(F)F)n1` was tested. Which “activation” value did it give?
Its value is -5.67% (inactive).

Which “activation” value does the source give for `CN(C)c1nc(=O)n(C2CCCCC2)c(=O)n1C` here?
The value was -5.53% (inactive).
